# Compounds without any hit were thinned out: in the full panel of roughly 83,000, 20% have a hit.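 The test compound was applied at a single concentration to cells in 96-well plates for 48 hours, and percent growth was recorded.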 A number with no mark means an inactive call. Activity calls are given as the source filed them. How the source made its calls: active means growth percent below 10; inactive means the rest.
# Tests used:
# Test in all cases: NCI-60 one-dose screen, 48 h (100 = growth as untreated, 0 = no growth, -100 = all killed)
# DU-145 prostate = settings: 10 µM unless noted
# K-562 leukemia = settings: 10 µM unless noted
# MALME-3M melanoma = settings: 10 µM unless noted
# MDA-MB-231 breast = settings: 10 µM unless noted
# RXF 393 renal = settings: 10 µM unless noted
# SF-268 CNS = settings: 10 µM unless noted
# SF-295 CNS = settings: 10 µM unless noted
# SF-539 CNS = settings: 10 µM unless noted
# UACC-257 melanoma = settings: 10 µM
# M14 melanoma = settings: 10 µM unless noted
# HCT-15 colon = settings: 10 µM unless noted
# HT29 colon = settings: 10 µM unless noted
# SNB-75 CNS = settings: 10 µM unless noted
# SNB-19 CNS = settings: 10 µM unless noted
# U251 CNS = settings: 10 µM unless noted
# PC-3 prostate = settings: 10 µM unless noted
# SK-MEL-5 melanoma = settings: 10 µM unless noted
# UACC-62 melanoma = settings: 10 µM unless noted
# LOX IMVI melanoma = settings: 10 µM unless noted
# SK-MEL-28 melanoma = settings: 10 µM unless noted
SMILES,growth (DU-145 prostate),growth (K-562 leukemia),growth (MALME-3M melanoma),growth (MDA-MB-231 breast),growth (RXF 393 renal),growth (SF-268 CNS),growth (SF-295 CNS),growth (SF-539 CNS),growth (UACC-257 melanoma),growth (M14 melanoma),growth (HCT-15 colon),growth (HT29 colon),growth (SNB-75 CNS),growth (SNB-19 CNS),growth (U251 CNS),growth (PC-3 prostate),growth (SK-MEL-5 melanoma),growth (UACC-62 melanoma),growth (LOX IMVI melanoma),growth (SK-MEL-28 melanoma)
CCCCCc1ccc(S(=O)(=O)N(C(C)=O)c2cccc(-c3csc(N(CCN4CCN(C)CC4)C(C)=O)n3)c2)cc1,41.6%,-26.2% (active),-85.6% (active),4.58% (active),-59.2% (active),63.2%,-68.1% (active),-80.9% (active),-52.6% (active),-71.7% (active),-13.6% (active),-41.4% (active),64%,60.6%,-10.8% (active),62.5%,-97.7% (active),-71.4% (active),-92.1% (active),-85.8% (active)
COc1cc(/C=C/C(=O)c2ccc(NC(=O)COc3cccc4cccnc34)cc2)cc(OC)c1OC,78.1%,34.1%,70.2%,73.7%,86.7%,81.6%,90.8%,72.3%,74.6%,91.4%,50.3%,81.2%,82.4%,73.7%,83.8%,84.6%,73.2%,70.1%,42.5%,95.2%
N#C/C(=C\c1ccc(Cl)cc1Cl)C(N)=O,114%,80.3%,105%,100%,102%,101%,107%,104%,109%,99.4%,87.7%,106%,90.2%,97.6%,95.5%,92.5%,101%,96.8%,97.3%,112%
C/C=C/C=C1\C[C@H]2CO[C@H](O2)C1=O,106%,56.8%,102%,105%,104%,105%,106%,102%,90.8%,85.4%,80.8%,108%,106%,95.6%,97.4%,96.5%,98.5%,89.5%,49.3%,104%
CNC(=O)c1cc(Oc2ccc3nc(NC(=O)c4cc(C)cc(C)c4)sc3c2)ccn1,93.5%,50%,87.7%,84.6%,69.2%,82.4%,65%,85.6%,89.1%,53.6%,66.9%,86%,85.5%,81.3%,89.3%,47.9%,77.4%,76.9%,102%,79.9%
COc1ccc(-c2ccnc3c(C#N)c(Nc4ccccc4)nn23)cc1OC,93.9%,93.6%,110%,64.2%,15.8%,86.4%,93.2%,78.8%,104%,117%,88.8%,90%,51.4%,95.1%,87.7%,89.2%,74.2%,85.3%,90.9%,90.7%
CC(C)SC1=NC(=C(C(=N1)NC2=ClC=CC=C2)C#N)C3=CC=CC=C3,81.2%,59.6%,65.4%,78.9%,69.3%,78.4%,52.8%,44.9%,100%,89.1%,63%,80.5%,26.5%,69.5%,49.7%,78.2%,91.2%,84%,70%,87.7%
C#CCOc1ccc(C(Nc2cc(Cl)ccc2Cl)c2nnnn2C2CCCCC2)cc1 (stereo not given),97.7%,83.5%,101%,73.7%,92.6%,83.4%,80.7%,95.3%,102%,92.2%,86.4%,92.7%,95.1%,86%,82.7%,76.9%,95.4%,66.7%,97.7%,107%

# — PubChem BioAssay (NCI)
